Records with an inconclusive call do not appear. Active and inactive are the calls of the source. The call rests on the fitted dose curve; in most records, active means well fitted inhibition curve with a large enough effect; inconclusive means small, poorly fitted or top-dose-only effect; inactive means flat fitted curve, though single readings scatter.
The molecules below were run on CP203 (assay: qHTS profiling for inhibitors of Plasmodium falciparum proliferation (AID 504749;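 further: 0% = DMSO vehicle and full inhibition = artemisinin control; nearly all actives have a fitted effect of over 60% in size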)). Conditions: P. falciparum in erythrocytes, SYBR Green DNA, 72 h; series mostly up to 12.8 µM; activity, negative = inhibition: at the top concentration.
Outline: (§1)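 SYBR Green fluorescence of parasite DNA, read after lysis and overnight dark incubation, measured growth over 72 h in erythrocyte culture at 0.3% parasitemia and 2.5% hematocrit. Data normalised to DMSO and 0.29 uM artemisinin, with plate-drift correction.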
In the case of `C[N+](C)(C)CC(O)CC(=O)O` (stereo not given), the “activity, negative = inhibition” value is reported as 6.42% [at 28.7 µM] (inactive). In the case of `CC(C)N1CCN(c2ccc(OC[C@@H]3CO[C@@](Cn4cncn4)(c4ccc(Cl)cc4Cl)O3)cc2)CC1`, the “activity, negative = inhibition” value is reported as -2.11% (inactive). With `C[C@@H]1CCC[C@H](C)N1NC(=O)c1ccc(Cl)c(S(N)(=O)=O)c1` the “activity, negative = inhibition” value was -13.9% (inactive). With `O=C(Cc1cccs1)NC1C(=O)N2C(C(=O)[O-])=C(C[n+]3ccccc3)CSC12` (stereo not given) the “activity, negative = inhibition” value was 3.53% [at 28.7 µM] (inactive).

Each molecule was assayed on CP211 in the same assay as above. Conditions: P. falciparum in erythrocytes, SYBR Green DNA, 72 h; series mostly up to 12.8 µM; activity, negative = inhibition: at the top concentration.
Outline: as §1
With `C[N+](C)(C)CC(O)CC(=O)O` (stereo not given) the “activity, negative = inhibition” value was -13.1% [at 28.7 µM] (inactive). `CC(C)N1CCN(c2ccc(OC[C@@H]3CO[C@@](Cn4cncn4)(c4ccc(Cl)cc4Cl)O3)cc2)CC1` was tested, and the “activity, negative = inhibition” value was -2.77% (inactive). With `C[C@@H]1CCC[C@H](C)N1NC(=O)c1ccc(Cl)c(S(N)(=O)=O)c1` the “activity, negative = inhibition” value was -1.01% (inactive). For `O=C(Cc1cccs1)NC1C(=O)N2C(C(=O)[O-])=C(C[n+]3ccccc3)CSC12` (stereo not given), the “activity, negative = inhibition” value was 2.34% [at 28.7 µM] (inactive).

These molecules were tested on CP215 in the same assay as above. Conditions: P. falciparum in erythrocytes, SYBR Green DNA, 72 h; series mostly up to 28.7 µM; activity, negative = inhibition: at the top concentration.
Outline: as §1
In the case of `C[N+](C)(C)CC(O)CC(=O)O` (stereo not given), the “activity, negative = inhibition” value is reported as -8.49% (inactive). For `C[C@@H]1CCC[C@H](C)N1NC(=O)c1ccc(Cl)c(S(N)(=O)=O)c1`, the “activity, negative = inhibition” value was -0.93% [at 12.8 µM] (inactive). In the case of `O=C(Cc1cccs1)NC1C(=O)N2C(C(=O)[O-])=C(C[n+]3ccccc3)CSC12` (stereo not given), the “activity, negative = inhibition” value is reported as 2.25% (inactive).

What follows are molecules tested on CP217 in the same assay as above. Conditions: P. falciparum in erythrocytes, SYBR Green DNA, 72 h; series mostly up to 12.8 µM; activity, negative = inhibition: at the top concentration.
Outline: as §1
With `C[N+](C)(C)CC(O)CC(=O)O` (stereo not given) the “activity, negative = inhibition” value was 8.38% [at 28.7 µM] (inactive). With `CC(C)N1CCN(c2ccc(OC[C@@H]3CO[C@@](Cn4cncn4)(c4ccc(Cl)cc4Cl)O3)cc2)CC1` the “activity, negative = inhibition” value was -7.22% (inactive). In the case of `C[C@@H]1CCC[C@H](C)N1NC(=O)c1ccc(Cl)c(S(N)(=O)=O)c1`, the “activity, negative = inhibition” value is reported as 0.702% (inactive). With `O=C(Cc1cccs1)NC1C(=O)N2C(C(=O)[O-])=C(C[n+]3ccccc3)CSC12` (stereo not given) the “activity, negative = inhibition” value was 4.26% [at 28.7 µM] (inactive).

These molecules were tested on CP237 in the same assay as above. Conditions: P. falciparum in erythrocytes, SYBR Green DNA, 72 h; series mostly up to 12.8 µM; activity, negative = inhibition: at the top concentration.
Outline: as §1
For `C[N+](C)(C)CC(O)CC(=O)O` (stereo not given), the “activity, negative = inhibition” value was 2.46% [at 28.7 µM] (inactive). `CC(C)N1CCN(c2ccc(OC[C@@H]3CO[C@@](Cn4cncn4)(c4ccc(Cl)cc4Cl)O3)cc2)CC1` was tested, and the “activity, negative = inhibition” value was -25.7% (inactive). For `C[C@@H]1CCC[C@H](C)N1NC(=O)c1ccc(Cl)c(S(N)(=O)=O)c1`, the “activity, negative = inhibition” value was 1.95% (inactive). For `O=C(Cc1cccs1)NC1C(=O)N2C(C(=O)[O-])=C(C[n+]3ccccc3)CSC12` (stereo not given), the “activity, negative = inhibition” value was 4.78% [at 28.7 µM] (inactive).

Each molecule was assayed on CP238 in the same assay as above. Conditions: P. falciparum in erythrocytes, SYBR Green DNA, 72 h; series mostly up to 12.8 µM; activity, negative = inhibition: at the top concentration.
Outline: as §1
For `C[N+](C)(C)CC(O)CC(=O)O` (stereo not given), the “activity, negative = inhibition” value was 5.06% [at 28.7 µM] (inactive). In the case of `CC(C)N1CCN(c2ccc(OC[C@@H]3CO[C@@](Cn4cncn4)(c4ccc(Cl)cc4Cl)O3)cc2)CC1`, the “activity, negative = inhibition” value is reported as -7.03% (inactive). For `C[C@@H]1CCC[C@H](C)N1NC(=O)c1ccc(Cl)c(S(N)(=O)=O)c1`, the “activity, negative = inhibition” value was 8.07% (inactive). In the case of `O=C(Cc1cccs1)NC1C(=O)N2C(C(=O)[O-])=C(C[n+]3ccccc3)CSC12` (stereo not given), the “activity, negative = inhibition” value is reported as 10.5% [at 28.7 µM] (inactive).

The molecules below were run on CP247 in the same assay as above. Conditions: P. falciparum in erythrocytes, SYBR Green DNA, 72 h; series mostly up to 12.8 µM; activity, negative = inhibition: at the top concentration.
Outline: as §1
For `C[N+](C)(C)CC(O)CC(=O)O` (stereo not given), the “activity, negative = inhibition” value was 9.08% [at 28.7 µM] (inactive). For `CC(C)N1CCN(c2ccc(OC[C@@H]3CO[C@@](Cn4cncn4)(c4ccc(Cl)cc4Cl)O3)cc2)CC1`, the “activity, negative = inhibition” value was -2.34% (inactive). For `C[C@@H]1CCC[C@H](C)N1NC(=O)c1ccc(Cl)c(S(N)(=O)=O)c1`, the “activity, negative = inhibition” value was 2.98% (inactive). For `O=C(Cc1cccs1)NC1C(=O)N2C(C(=O)[O-])=C(C[n+]3ccccc3)CSC12` (stereo not given), the “activity, negative = inhibition” value was 9.83% [at 28.7 µM] (inactive).

Each molecule was assayed on CP250 in the same assay as above. Conditions: P. falciparum in erythrocytes, SYBR Green DNA, 72 h; series mostly up to 12.8 µM; activity, negative = inhibition: at the top concentration.
Outline: as §1
With `C[N+](C)(C)CC(O)CC(=O)O` (stereo not given) the “activity, negative = inhibition” value was 4.94% [at 28.7 µM] (inactive). With `CN(C)CC/C=C1\c2ccccc2CSc2ccccc21` the “activity, negative = inhibition” value was -19% (inactive). For `CC(C)N1CCN(c2ccc(OC[C@@H]3CO[C@@](Cn4cncn4)(c4ccc(Cl)cc4Cl)O3)cc2)CC1`, the “activity, negative = inhibition” value was -0.24% (inactive). For `C[C@@H]1CCC[C@H](C)N1NC(=O)c1ccc(Cl)c(S(N)(=O)=O)c1`, the “activity, negative = inhibition” value was 11.5% (inactive). In the case of `O=C(Cc1cccs1)NC1C(=O)N2C(C(=O)[O-])=C(C[n+]3ccccc3)CSC12` (stereo not given), the “activity, negative = inhibition” value is reported as 5.25% [at 28.7 µM] (inactive).

These molecules were tested on CP252 in the same assay as above. Conditions: P. falciparum in erythrocytes, SYBR Green DNA, 72 h; series mostly up to 12.8 µM; activity, negative = inhibition: at the top concentration.
Outline: as §1
In the case of `C[N+](C)(C)CC(O)CC(=O)O` (stereo not given), the “activity, negative = inhibition” value is reported as 0.404% [at 28.7 µM] (inactive). `CC(C)N1CCN(c2ccc(OC[C@@H]3CO[C@@](Cn4cncn4)(c4ccc(Cl)cc4Cl)O3)cc2)CC1` was tested, and the “activity, negative = inhibition” value was -2.99% (inactive). In the case of `C[C@@H]1CCC[C@H](C)N1NC(=O)c1ccc(Cl)c(S(N)(=O)=O)c1`, the “activity, negative = inhibition” value is reported as 0.192% (inactive). In the case of `O=C(Cc1cccs1)NC1C(=O)N2C(C(=O)[O-])=C(C[n+]3ccccc3)CSC12` (stereo not given), the “activity, negative = inhibition” value is reported as 2.91% [at 28.7 µM] (inactive).

Each molecule was assayed on CP256 in the same assay as above. Conditions: P. falciparum in erythrocytes, SYBR Green DNA, 72 h; series mostly up to 12.8 µM; activity, negative = inhibition: at the top concentration.
Outline: as §1
In the case of `C[N+](C)(C)CC(O)CC(=O)O` (stereo not given), the “activity, negative = inhibition” value is reported as 7.25% [at 28.7 µM] (inactive). `CN(C)CC/C=C1\c2ccccc2CSc2ccccc21` was tested, and the “activity, negative = inhibition” value was -25.2% (inactive). `CC(C)N1CCN(c2ccc(OC[C@@H]3CO[C@@](Cn4cncn4)(c4ccc(Cl)cc4Cl)O3)cc2)CC1` was tested, and the “activity, negative = inhibition” value was 15.8% (inactive). In the case of `C[C@@H]1CCC[C@H](C)N1NC(=O)c1ccc(Cl)c(S(N)(=O)=O)c1`, the “activity, negative = inhibition” value is reported as 10.3% (inactive). For `O=C(Cc1cccs1)NC1C(=O)N2C(C(=O)[O-])=C(C[n+]3ccccc3)CSC12` (stereo not given), the “activity, negative = inhibition” value was 8.28% [at 28.7 µM] (inactive).

The molecules below were run on CP260 in the same assay as above. Conditions: P. falciparum in erythrocytes, SYBR Green DNA, 72 h; series mostly up to 12.8 µM; activity, negative = inhibition: at the top concentration.
Outline: as §1
In the case of `C[N+](C)(C)CC(O)CC(=O)O` (stereo not given), the “activity, negative = inhibition” value is reported as -5.15% [at 28.7 µM] (inactive). In the case of `CC(C)N1CCN(c2ccc(OC[C@@H]3CO[C@@](Cn4cncn4)(c4ccc(Cl)cc4Cl)O3)cc2)CC1`, the “activity, negative = inhibition” value is reported as 2.68% (inactive). With `C[C@@H]1CCC[C@H](C)N1NC(=O)c1ccc(Cl)c(S(N)(=O)=O)c1` the “activity, negative = inhibition” value was 4.7% (inactive). For `O=C(Cc1cccs1)NC1C(=O)N2C(C(=O)[O-])=C(C[n+]3ccccc3)CSC12` (stereo not given), the “activity, negative = inhibition” value was 7.49% [at 28.7 µM] (inactive).

Each molecule was assayed on CP262 in the same assay as above. Conditions: P. falciparum in erythrocytes, SYBR Green DNA, 72 h; series mostly up to 12.8 µM; activity, negative = inhibition: at the top concentration.
Outline: as §1
`C[N+](C)(C)CC(O)CC(=O)O` (stereo not given) was tested, and the “activity, negative = inhibition” value was 7.93% [at 28.7 µM] (inactive). `CN(C)CC/C=C1\c2ccccc2CSc2ccccc21` was tested, and the “activity, negative = inhibition” value was -3.92% (inactive). In the case of `CC(C)N1CCN(c2ccc(OC[C@@H]3CO[C@@](Cn4cncn4)(c4ccc(Cl)cc4Cl)O3)cc2)CC1`, the “activity, negative = inhibition” value is reported as 16.7% (inactive). `C[C@@H]1CCC[C@H](C)N1NC(=O)c1ccc(Cl)c(S(N)(=O)=O)c1` was tested, and the “activity, negative = inhibition” value was -2.1% (inactive). With `O=C(Cc1cccs1)NC1C(=O)N2C(C(=O)[O-])=C(C[n+]3ccccc3)CSC12` (stereo not given) the “activity, negative = inhibition” value was 0% [at 28.7 µM] (inactive).
